Records with an inconclusive call do not appear. Where a call stands in place of a potency, no number is given. Calls of active or inactive are those of the source. The call rests on the fitted dose curve; in most records, active means well fitted curve in the direction sought with a large enough effect; inconclusive means small, poorly fitted or top-dose-only effect, or another doubt; inactive means no such curve, though single readings can be large; an effect the other way counts as inactive or inconclusive.
Potency means the concentration at half of the fitted maximal effect.

The first experiment deals with Luciferin 4-monooxygenase (Photinus pyralis) (UniProt P08659). In words: Primary firefly luciferase (FLuc) qHTS assay for identification of artifact compounds. (AID 1845220). Further: nearly all actives have a fitted effect of over 60% in size. Conditions: purified firefly luciferase, luminescence, 5 min; series mostly up to 54.1 µM. An outline of the steps: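 qHTS, 15 min compound preincubation with substrate (10 uM luciferin, 10 uM ATP) at RT, then 10 nM FLuc; 5 min; luminescence; % inhibition vs no-enzyme/DMSO controls, 4-parameter Hill fit.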
Regarding `C=C1C(=O)O[C@@H]2C/C(C)=C\C(=O)/C=C(\C)[C@@H](OC(=O)/C(C)=C\C)[C@H](O)[C@@H]12`, the Potency entry was “inactive”.

Turning to `C/C=C1\[C@H](O[C@@H]2O[C@H](CO)[C@@H](O)[C@H](O)[C@H]2O)OC=C2C(=O)OCCc3ccc(O)c(c3)Oc3ccc(cc3)CCOC(=O)C[C@H]21`, the Potency entry was “inactive”.

As for `OC1CCC(Nc2ncc3nc(Nc4c(F)cc(F)cc4F)n([C@H]4CCOC4)c3n2)CC1` (stereo partly drawn), the Potency entry is “inactive”.

For the compound `CC(=O)O[C@H]1C(=O)[C@@]2(C)[C@H]([C@H](OC(=O)c3ccccc3)[C@]3(O)C[C@H](OC(=O)[C@H](O)[C@@H](NC(=O)c4ccccc4)c4ccccc4)C(C)=C1C3(C)C)[C@]1(OC(C)=O)CO[C@@H]1C[C@@H]2O`, the activity change, negative = inhibition is -3.6% [at 11.6 µM] (inactive).

For `COc1ccc2c(OC)c3ccoc3nc2c1OC`, the Potency entry is “inactive”.

`CC(c1ncncc1F)C(O)(Cn1cncn1)c1ccc(F)cc1F` (stereo not drawn): the Potency entry is “inactive”.

With `Cc1c(C(=O)Nc2ccc(N3CC(C)OC(C)C3)nc2)cccc1-c1ccc(OC(F)(F)F)cc1` (stereo not drawn), the Potency entry was “inactive”.

Consider `C=CC(C)(C)c1[nH]c2cc3c(cc2c1CC1NC(=O)C2=CCCN2C1=O)C=CC(C)(C)O3` (stereo not drawn), for which the Potency entry was “inactive”.

For `C=C1C(OC(C)=O)CCC2(C)CC3(OC)OC(=O)C(C)=C3CC12` (stereo not drawn), the Potency result is “inactive”.

As to `CC1=C(/C=C/C(C)=C\C=C\C(C)=C/C(=O)O)C(C)(C)CCC1`, the Potency entry is “inactive”.

Take `COC(=O)N[C@H](C(=O)N1[C@@H]2CC[C@@H](C2)[C@H]1c1nc2ccc(-c3ccc4c(c3)C(F)(F)c3cc(-c5cnc([C@@H]6CCC7(CC7)N6C(=O)[C@@H](NC(=O)OC)C(C)C)[nH]5)ccc3-4)cc2[nH]1)C(C)C`: the Potency entry is “inactive”.

In the case of `C=C[C@H]1CN2CC[C@H]1C[C@@H]2C(O)c1ccnc2ccc(OC)cc12` (stereo partly drawn), the Potency entry is “inactive”.

On to `COc1ccc(-n2[nH]c(=O)c3[nH]c4cc(Cl)ccc4c(=O)c3c2=O)c(C)c1`, for which the Potency result was “inactive”.

For the compound `Cc1cn(C2C=CC(CO)O2)c(=O)[nH]c1=O` (stereo not drawn), the Potency result was “inactive”.

Consider `FC(F)(F)c1cc(-c2ncn(/C=C\c3nnco3)n2)cc(C(F)(F)F)c1`, for which the Potency entry is “inactive”.

As to `CC1(c2nc3c(C(N)=O)cccc3[nH]2)CCCN1` (stereo not drawn), the Potency entry is “inactive”.

Consider `Cn1nc(C(C)(C)C)cc1C(=O)NC(Cc1cccc(Cl)c1)C(=O)NCC#N` (stereo not drawn), for which the Potency entry was “inactive”.

Take `COc1nc2sc(C(=O)NC3CC3)c(N)c2c(C)c1Cl`: the Potency result was “inactive”.

Turning to `CC1(C)CCCC2(C)C(CO)C(CO)=CCC12` (stereo not drawn), the Potency entry was “inactive”.

`O=[N+]([O-])c1cn2c(n1)OCC(OCc1ccc(OC(F)(F)F)cc1)C2` (stereo not drawn): the Potency result was “inactive”.

`NC(=O)C(CCC(F)(F)F)N(Cc1ccc(-c2ncon2)cc1F)S(=O)(=O)c1ccc(Cl)cc1` (stereo not drawn): the Potency entry was “inactive”.

Turning to `CON(C)C(=O)[C@H](O)[C@H](Cc1ccccc1)NC(=O)c1cc2cc(Cl)ccc2[nH]1`, the Potency result was “inactive”.

Consider `Cc1ccc(F)cc1C(=O)Nc1ccc(C(=O)N2Cc3cccn3Cc3ccccc32)c(Cl)c1`, for which the Potency result is “inactive”.

As to `CS(=O)(=O)NCC1CCC(Nc2nc3c(s2)CCSc2ccccc2-3)CC1` (stereo not drawn), the Potency result is “inactive”.

For `O=C(Nc1ccc(Cl)cc1F)c1ccccc1O`, the Potency was 1.2 µM (active).

Take `COc1cc2c3c(cc4ccccc4c3c1O)NC2=O`: the Potency entry is “inactive”.

Turning to `CN=C(N)NCCCCC/C=C(/C)CC(C)C1OC(=O)C(C)C(O)/C=C/C(C)C(O)CC(O)C(C)C(O)CCC(C)C(O)CC2(O)OC(CC(OC(=O)CC(=O)O)CC(O)CC(O)C(C)C(O)/C(C)=C/CCC1C)CC(O)C2O` (stereo not drawn), the activity change, negative = inhibition was -2.65% [at 11.6 µM] (inactive).

As to `CNC(C)C(=O)NC(C(=O)N1CCCC1c1nc(C(=O)c2ccc(F)cc2)cs1)C1CCCCC1` (stereo not drawn), the Potency result is “inactive”.

As for `COc1ccc([C@@]2(O)c3c(ccc4c3OC(C)(CCC=C(C)C)C=C4)NC(=O)[C@@H]2OC)cc1` (stereo partly drawn), the Potency result is “inactive”.

On to `Cc1cc(C)c2c(N)c(C(=O)NCc3ccc(Cl)cc3)sc2n1`, for which the Potency entry is “inactive”.

In the case of `COC(=O)N[C@@H](C)CNc1nccc(-c2cn(C(C)C)nc2-c2cc(Cl)cc(NS(C)(=O)=O)c2F)n1`, the Potency entry is “inactive”.

Regarding `OCC1OC(Oc2cc(O)cc(/C=C/c3ccc(O)cc3)c2)C(O)C(O)C1O` (stereo not drawn), the Potency result is “inactive”.

As to `C/C=C/C=C/C=C/C(=O)OC1C=C(C=O)C(O)(C(=O)O)C2(C)CCCC(C)(C)C12` (stereo not drawn), the Potency result is “inactive”.

On to `Cn1nnc(-c2ccc(-c3ccc(N4C[C@H](COP(=O)(O)O)OC4=O)cc3F)cn2)n1`, for which the Potency entry is “inactive”.

Consider `COc1cc2oc(-c3ccc(O)cc3O)cc2c(OC)c1CC=C(C)C`, for which the Potency result is “inactive”.

With `C=C1CCC2C(C)(C)CCC[C@]2(C)[C@H]1C/C=C(\CO)C(=O)C(=O)O` (stereo partly drawn), the Potency result is “inactive”.

Test system in a further experiment: not listed separately
Put plainly: Primary fluorescence-based thiol-reactive (MSTI) qHTS assay for identification of artifact compounds. (AID 1845221). Further: nearly all actives have a fitted effect of over 65% in size. The note with it: MSTI thiol-reactivity probe, 1 h; series mostly up to 53.8 µM. An outline of the steps: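 Compounds were incubated 1 h at room temperature in the dark with the MSTI probe (4 uM) in PBS pH 7.4, 2% DMSO. Signals were normalized between Acetyl-MSTI and MSTI.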
A general note: In qHTS, concentration-response curves come from the screen itself.
For `C=C1C(=O)O[C@@H]2C/C(C)=C\C(=O)/C=C(\C)[C@@H](OC(=O)/C(C)=C\C)[C@H](O)[C@@H]12`, the Potency entry was “inactive”.

As to `CC(=O)O[C@H]1C(=O)[C@@]2(C)[C@H]([C@H](OC(=O)c3ccccc3)[C@]3(O)C[C@H](OC(=O)[C@H](O)[C@@H](NC(=O)c4ccccc4)c4ccccc4)C(C)=C1C3(C)C)[C@]1(OC(C)=O)CO[C@@H]1C[C@@H]2O`, the activity change, negative = thiol reactive is 52.3% [at 11.5 µM] (inactive).

In the case of `COc1ccc2c(OC)c3ccoc3nc2c1OC`, the Potency entry was “inactive”.

On to `CC(c1ncncc1F)C(O)(Cn1cncn1)c1ccc(F)cc1F` (stereo not drawn), for which the Potency result is “inactive”.

Consider `Cc1c(C(=O)Nc2ccc(N3CC(C)OC(C)C3)nc2)cccc1-c1ccc(OC(F)(F)F)cc1` (stereo not drawn), for which the Potency entry is “inactive”.

Regarding `CC1=C(/C=C/C(C)=C\C=C\C(C)=C/C(=O)O)C(C)(C)CCC1`, the Potency entry is “inactive”.

For `COC(=O)N[C@H](C(=O)N1[C@@H]2CC[C@@H](C2)[C@H]1c1nc2ccc(-c3ccc4c(c3)C(F)(F)c3cc(-c5cnc([C@@H]6CCC7(CC7)N6C(=O)[C@@H](NC(=O)OC)C(C)C)[nH]5)ccc3-4)cc2[nH]1)C(C)C`, the Potency entry was “inactive”.

For `C=C[C@H]1CN2CC[C@H]1C[C@@H]2C(O)c1ccnc2ccc(OC)cc12` (stereo partly drawn), the Potency entry is “inactive”.

As to `Cc1cn(C2C=CC(CO)O2)c(=O)[nH]c1=O` (stereo not drawn), the Potency result is “inactive”.

Take `FC(F)(F)c1cc(-c2ncn(/C=C\c3nnco3)n2)cc(C(F)(F)F)c1`: the Potency entry was “inactive”.

With `CC1(c2nc3c(C(N)=O)cccc3[nH]2)CCCN1` (stereo not drawn), the Potency entry is “inactive”.

For the compound `Cn1nc(C(C)(C)C)cc1C(=O)NC(Cc1cccc(Cl)c1)C(=O)NCC#N` (stereo not drawn), the Potency result is “inactive”.

Take `COc1nc2sc(C(=O)NC3CC3)c(N)c2c(C)c1Cl`: the Potency result was “inactive”.

Regarding `COc1ccc(C2COc3cc(O)ccc3C2)c(O)c1` (stereo not drawn), the Potency result is “inactive”.

For the compound `NC(=O)C(CCC(F)(F)F)N(Cc1ccc(-c2ncon2)cc1F)S(=O)(=O)c1ccc(Cl)cc1` (stereo not drawn), the Potency entry is “inactive”.

On to `Cc1ccc(F)cc1C(=O)Nc1ccc(C(=O)N2Cc3cccn3Cc3ccccc32)c(Cl)c1`, for which the Potency entry is “inactive”.

As for `COC(=O)CC1CC(c2ccc(O)cc2)=NO1` (stereo not drawn), the Potency entry is “inactive”.

Regarding `O=C(Nc1ccc(Cl)cc1F)c1ccccc1O`, the Potency entry is “inactive”.

Turning to `COc1cc2c3c(cc4ccccc4c3c1O)NC2=O`, the Potency is 10.6 µM (active).

For `CNC(C)C(=O)NC(C(=O)N1CCCC1c1nc(C(=O)c2ccc(F)cc2)cs1)C1CCCCC1` (stereo not drawn), the Potency entry was “inactive”.

As to `Cc1cc(C)c2c(N)c(C(=O)NCc3ccc(Cl)cc3)sc2n1`, the Potency entry was “inactive”.

As to `COC(=O)N[C@@H](C)CNc1nccc(-c2cn(C(C)C)nc2-c2cc(Cl)cc(NS(C)(=O)=O)c2F)n1`, the Potency result is “inactive”.

`OCC1OC(Oc2cc(O)cc(/C=C/c3ccc(O)cc3)c2)C(O)C(O)C1O` (stereo not drawn): the Potency was 2.93 µM (active).

For `CCC(C)/C=C(C)/C=C/c1cc2c(cn1)C(=O)C(C)(OC(C)=O)C(O)=C2Cl` (stereo not drawn), the Potency was 0.736 µM (active).

For `C/C=C/C=C/C=C/C(=O)OC1C=C(C=O)C(O)(C(=O)O)C2(C)CCCC(C)(C)C12` (stereo not drawn), the Potency is 5.82 µM (active).

Turning to `Cn1nnc(-c2ccc(-c3ccc(N4C[C@H](COP(=O)(O)O)OC4=O)cc3F)cn2)n1`, the Potency result is “inactive”.

Take `COc1cc2oc(-c3ccc(O)cc3O)cc2c(OC)c1CC=C(C)C`: the Potency was 6.56 µM (active).

(Values after PubChem BioAssay (NCATS).)
